Measured values published in PubChem BioAssay (NCATS).
Several values for one entry are separate records, joined by “and”; a condition that tells them apart may be missing. Identical values can stand only once. Records with an inconclusive call do not appear. Where a call stands in place of a potency, no number is given. Activity calls are given as the source filed them. Unless noted, calls follow the shape of the dose curve; as a rule, active = well fitted curve in the direction sought with a large enough effect; inconclusive = small, poorly fitted or top-dose-only effect, or another doubt; inactive = no such curve, though single readings can be large; an effect the other way counts as inactive or inconclusive.

Assays:
[1] = UWB1.289 Cancer Cell Toxicity qHTS against the NCATS CANVASS Library (AID 1347347); conditions: UWB1.289 viability, CellTiter-Glo luminescence, 72 h; series mostly up to 38.3 µM; also: nearly all actives have a fitted effect of over 60% in size; also: potency is read from the fitted curve at half-maximal effect
Summary of the method: (§1)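 Viability was assessed by adding CellTiter-Glo reagent to treated cultures and reading luminescence after 15min at room temperature. Treatment lasted 72 h at 37 degrees C/5% CO2, using an 11-point series on 1000 cells/well.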

[2] = qHTS for ATAD5 Antagonist screened against the NCATS CANVASS Library (AID 1347370); conditions: HEK293T-ATAD5-luc, 5-FUrd stimulated, luminescence, 16 h; series mostly up to 46.1 µM; also: nearly all actives have a fitted effect of over 65% in size; also: potency is read from the fitted curve at half-maximal effect;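 as to activity change, negative = inhibition: HEK293T cells carrying an ATAD5 luciferase reporter co-treated with 10 µM 5-fluorouridine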
Summary of the method: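 HEK293T cells with a stably integrated ATAD5-controlled luciferase reporter were exposed to compounds (11-pt) alongside 10 uM 5-fluorouridine as ATAD5 stabilizer for 16hr at 37C. Viability was read by CellTiter-Fluor fluorescence, then ATAD5 by luminescence.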

[3] = qHTS for Activators of p53 Stress Response Pathway screened against the NCATS CANVASS Library (AID 1347388); conditions: p53RE-bla HCT-116, beta-lactamase reporter, 16 h; series mostly up to 46.1 µM; also: potency is read from the fitted curve at half-maximal effect
Summary of the method: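 p53RE-bla HCT-116 cells (4000/well) were pre-incubated for 5 h, then treated with compound (11 points) for 16 h at 37C. After 2 h with CCF4, the 460/530 nm ratio gave reporter activation; CellTiter-Glo measured viability.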

[4] = qHTS to identify inhibitors of the type 1 interferon - major histocompatibility complex class I in skeletal muscle: primary screen against the NCATS Mechanism Interrogation Plate v5.0 (MIPE) Libary (AID 1347411); conditions: iHSKM cells + IFN-b, HiBiT-tagged MHC-I luminescence, 24 h; series mostly up to 45.8 µM; also: nearly all actives have a fitted effect of over 65% in size; also: potency is read from the fitted curve at half-maximal effect
Summary of the method: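 Cells were genome-edited human myoblasts carrying a HiBit tag on endogenous HLA-B. They were treated with IFN-beta (4.0 ng/ml) and titrated compounds (top 46 uM) for 24 hrs before lytic HiBiT detection.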

[5] = Primary qHTS for inhibitors of nuclear receptor binding SET domain protein 2 (NSD2) in an isogenic RCH-ACV NSD2 p.E1099K mutant (9B) (AID 1645876); conditions: RCH-ACV NSD2 E1099K (9B) viability, CellTiter-Glo, 72 h; series mostly up to 44.9 µM; also: potency is read from the fitted curve at half-maximal effect; nearly all actives have a fitted effect of over 70% in size
[6] = Primary qHTS for inhibitors of nuclear receptor binding SET domain protein 2 (NSD2) in an RCH-ACV wild type WT cells (2C) (AID 1645877); conditions: RCH-ACV (leukaemia line) NSD2 WT (2C) viability, CellTiter-Glo, 72 h; series mostly up to 44.9 µM; also: potency is read from the fitted curve at half-maximal effect; nearly all actives have a fitted effect of over 70% in size
[7] = molecular target: Glutathione peroxidase 1 (Homo sapiens) (UniProt P07203); test: Primary qHTS Assay for Inhibitors of Recombinant Selenoprotein Glutathione Peroxidase 1 (GPX1) (AID 1845191); conditions: recombinant GPX1, GR-coupled NADPH fluorescence, 15 min; series mostly up to 48.8 µM; also: nearly all actives have a fitted effect of over 65% in size
Chain of Glutathione peroxidase 1 (Homo sapiens) (P07203 whole entry, looked up): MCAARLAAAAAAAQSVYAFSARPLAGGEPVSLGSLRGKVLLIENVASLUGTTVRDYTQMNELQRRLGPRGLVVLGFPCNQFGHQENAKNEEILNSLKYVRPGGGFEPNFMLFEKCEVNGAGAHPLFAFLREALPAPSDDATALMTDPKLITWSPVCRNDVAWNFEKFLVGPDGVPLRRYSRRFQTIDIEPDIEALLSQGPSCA
Summary of the method: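 GR-coupled assay: compounds preincubated 30 min at room temperature with GPX1, then reaction started with CHP; final 10 nM GPX1, 1 mM GSH, 0.5 mM CHP, 0.5 mM NADPH, 100 nM GR, 0.01% BSA, pH 7.5 Tris buffer. NADPH fluorescence (340/450 nm) read at 0 and 15 min.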

[8] = molecular target: Phospholipid hydroperoxide glutathione peroxidase GPX4 (Homo sapiens) (UniProt P36969); test: Primary qHTS Assay for Inhibitors of Recombinant Selenoprotein Glutathione Peroxidase 4 (GPX4) (AID 1845192); conditions: recombinant GPX4, GR-coupled NADPH fluorescence, 15 min; series mostly up to 50 µM; also: nearly all actives have a fitted effect of over 65% in size
Chain of Phospholipid hydroperoxide glutathione peroxidase GPX4 (Homo sapiens) (P36969 whole entry, looked up): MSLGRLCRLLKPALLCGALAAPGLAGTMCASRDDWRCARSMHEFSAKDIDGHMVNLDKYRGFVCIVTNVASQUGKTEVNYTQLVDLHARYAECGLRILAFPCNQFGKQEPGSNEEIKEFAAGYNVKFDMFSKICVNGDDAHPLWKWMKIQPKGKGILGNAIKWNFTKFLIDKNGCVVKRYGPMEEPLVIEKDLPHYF
Summary of the method: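 GR-coupled assay: recombinant GPX4 preincubated 30 min with compound at room temperature; final 200 nM GPX4, 1 mM GSH, 0.5 mM cumene hydroperoxide, 0.5 mM NADPH, 100 nM GR, 0.01% BSA, pH 7.5 Tris. NADPH fluorescence (340/450 nm) read at 0 and 15 min.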

[9] = qHTS drug screen for cell cycle checkpoint inhibitors in PARPi-resistant BRCA-mutant ovarian cancer cell lines. (AID 1963452; calls by dose curve); conditions: PEO1/OlaR viability, CellTiter-Glo luminescence, 96 h, stronger effect = lower value
Summary of the method: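 PEO1, PEO4 and PEO1/OlaR ovarian cancer cells, 600 per well, exposed 96 h at 37C to a dilution series. Viability read by CellTiter-Glo luminescence, normalized to DMSO and empty wells; activity summarized as Z-AUC.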

[10] = qHTS assay to identify inhibitors of the type 1 interferon - major histocompatibility complex class I in skeletal muscle: Counter screen cell viability and HiBit confirmation (AID 1347412); conditions: iHSKM muscle cells + IFN-b, HiBiT or CellTiter-Glo, 24 h; for activity change, negative = inhibition: at 45.9 µM (top of the series); also: potency is read from the fitted curve at half-maximal effect; as to all read-outs here: nearly all actives have a fitted effect of over 60% in size
Summary of the method: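 After 24 h with human IFN-beta (4 ng/ml) and compound titrations (top 46 uM final, 1:3, 12 points), HLA-B HiBit myoblasts were lysed for either Nano-Glo HiBiT luminescence or CellTiter Glo viability on paired plates.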

[11] = test system: NAD(P)H diaphorase (Clostridium kluyveri); test: Diaphorse counterscreen qHTS: Assay Interference Panel against the NCATS CANVASS Library (AID 1347362); conditions: Diaphorase enzyme, resazurin to resorufin fluorescence; series mostly up to 57.5 µM
Summary of the method: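 Clostridium kluyveri diaphorase in PBS + 0.01% Tween-20 preincubated 15 min with compounds. Resazurin and NADH then added for 5 min at room temperature in the dark; resorufin fluorescence read (ex 525, em 598).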

[12] = qHTS for Antimalaria activity screened against the NCATS CANVASS Library (AID 1347380); also: nearly all actives have a fitted effect of over 40% in size; also: potency is read from the fitted curve at half-maximal effect;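 as to activity change, negative = inhibition: Plasmodium falciparum strain Dd2 asexual parasites grown in red blood cells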; conditions: P. falciparum Dd2 growth, SYBR Green fluorescence, 72 h; series mostly up to 28.7 µM
Summary of the method: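 Growth inhibition of asexual erythrocytic P. falciparum Dd2 was quantified by SYBR Green DNA staining. Cultures grew 72 h with compound (11-point series) in hypoxic gas at 37C; lysis and staining lasted 18 h.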

[13] = Secretion counterscreen for inhibitors of the SERCaMP assay screened against the NCATS CANVASS Library (AID 1347390); conditions: SH-SY5Y constitutive GLuc secretion, luminescence, 20 h; series mostly up to 76.6 µM;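 also: light from luciferase secreted into medium read as a measure of general secretion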
Summary of the method: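 Counterscreen for secretory-pathway interference: after 4 h attachment, SH-SY5Y-GLuc cells were exposed 20 hours to compounds (final 0.001 - 77 uM), then coelenterazine added and GLuc luminescence recorded; Brefeldin A served as control.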

[14] = U-118MG Cancer Cell Toxicity qHTS against the NCATS CANVASS Library (AID 1347351); conditions: U-118MG viability, CellTiter-Glo luminescence, 72 h; series mostly up to 38.3 µM
Summary of the method: as §1

[15] = measured here: PEO1 parental Z-AUC

## CC[C@@H]1C[C@@]2(CC)OC(=O)[C@@]3(CC)[C@H](CC)[C@@H]1[C@@H]23
[1]
  Potency: inactive
[2]
  Potency: inactive
[3]
  Potency: inactive

## C[C@@H]1C[C@H](N)C[C@H](c2ccncc2NC(=O)c2ccc(F)c(-c3c(F)cccc3F)n2)C1
[4]
  Potency: 26.2 µM (active)
[5]
  Potency: 14.8 µM (active)
[6]
  Potency: 11.8 µM (active)
[7]
  Potency: inactive
[8]
  Potency: inactive
[9]
  Z-AUC: -0.973 (inactive)
[9]; [15]
  Z-AUC: -0.644
[9]; measured here: PEO4 Z-AUC
  Z-AUC: -0.817
[10]; HiBiT
  activity change, negative = inhibition: -24.5% (inactive)
[10]; Viability
  activity change, negative = inhibition: -19.6% (inactive)

## CC(=O)c1c(C)cc2c(c1O)C(=O)c1c(O)cc(O)cc1C2=O
[1]
  Potency: inactive
[11]
  Potency: inactive
[2]
  Potency: inactive
[12]
  Potency: inactive
[13]
  Potency: inactive

## CC[C@@H](c1cc(OC)c(OC)cc1OC)[C@H](C)[C@@H](/C(C)=C/c1cc(OC)c(OC)cc1OC)c1cc(OC)c(OC)cc1OC
[1]
  Potency: inactive
[14]
  Potency: inactive
[2]
  Potency: 13.2 µM (active)
[12]
  Potency: 747 nM (active) and 1.88 µM (active)
[3]
  Potency: inactive
[13]
  Potency: inactive

## C/C(=C\[C@@H](C)CC/C=C/CC/C=C/C(=O)O)[C@H](O)[C@H](C)C(=O)CCCC1CC(=O)NC(=O)C1
[11]
  Potency: inactive
[12]
  Potency: inactive
[3]
  Potency: inactive
[13]
  Potency: inactive

## C/C(=C\[C@H](C)C(=O)C[C@H](O)CC1CC(=O)NC(=O)C1)[C@@H]1OC(=O)CCCC/C=C/[C@@H](O)C[C@@H]1C
[1]
  Potency: 9.41 µM (active)
[11]
  Potency: inactive

## Cc1ccc(NC(=O)NCc2ccc3c(c2)CN(C2CCC(=O)NC2=O)C3=O)cc1Cl (configuration not stated)
[4]
  Potency: 0.0147 µM (active)
[5]
  Potency: 0.0015 µM (active)
[6]
  Potency: 0.0012 µM (active)
[7]
  Potency: inactive
[8]
  Potency: inactive
[9]
  Z-AUC: -3.37 (inactive)
[9]; [15]
  Z-AUC: -3.53
[9]; measured here: PEO4 Z-AUC
  Z-AUC: -3.45
[10]; HiBiT
  Potency: 0.0079 µM (active)
[10]; Viability
  activity change, negative = inhibition: -11.6% (inactive)

## C/C=C1/C2=CCCN3C(=O)O[C@H]([C@H]1O)[C@H]23
[14]
  Potency: inactive
[2]
  Potency: inactive
[3]
  Potency: inactive
[13]
  Potency: inactive

## CN1CCc2cc3c(c4c2C1(C)C(=O)c1cc(O)ccc1-4)OCO3 (configuration not stated)
[11]
  Potency: inactive
[2]
  Potency: 13.2 µM (active)

## C/C(=C\[C@H](C)C(=O)/C=C/CC1CC(=O)NC(=O)C1)[C@@H]1OC(=O)CCCC/C=C/[C@H](O)[C@@H](O)[C@@H]1C
[11]
  Potency: inactive
[2]
  Potency: 23.4 µM (active)
[12]
  Potency: inactive
[3]
  Potency: inactive
[13]
  Potency: inactive

## COc1cc(C2C3=C(Cc4cc5c(cc42)OCO5)C(=O)OC3)cc(OC)c1OC (configuration not stated)
[2]
  Potency: inactive
[12]
  Potency: 9.41 µM (active)
[3]
  Potency: inactive

## CN[C@@H](C)C(=O)N[C@@H]1C(=O)N(Cc2c(C)ccc3ccccc23)c2ccc(C#N)cc2N(C(C)=O)[C@H]1C
[4]
  Potency: inactive

## CC[C@@H]1[C@H](C)[C@H](c2cc(OC)c(OC)cc2OC)[C@@H](C)[C@H](c2cc(OC)c(OC)cc2OC)[C@]12C=C(OC)C(=O)C=C2OC
[2]
  Potency: 23.4 µM (active)
[12]
  Potency: 2.98 µM (active)

## C=C(Cl)[C@](Cl)(CBr)CC[C@@H](Br)C(C)(C)Cl
[1]
  Potency: 14.9 µM (active)
[11]
  Potency: inactive
[2]
  Potency: 23.4 µM (active)
[3]
  Potency: inactive
[13]
  Potency: inactive

## O=C1OC(CCO)c2cccc(O)c21 (configuration not stated)
[1]
  Potency: inactive
[2]
  Potency: inactive
[12]
  Potency: inactive

## C[C@H]1CCC2(OC1)O[C@H]1C[C@H]3[C@@H]4CC(=O)[C@]5(O)C[C@H](O)CC[C@@]5(C)[C@H]4CC[C@@]3(C)[C@H]1[C@H]2C (some centres not stated)
[14]
  Potency: inactive
[11]
  Potency: inactive
[3]
  Potency: 23.4 µM (active)
[13]
  Potency: inactive

## C/C=C/c1cc2c(c(=O)o1)C(=O)[C@@H](O)[C@H](C)O2
[11]
  Potency: inactive
[12]
  Potency: inactive

## COC(=O)c1ccc([C@H]2c3[nH]c4ccccc4c3C[C@H](C(=O)OC)N2C(=O)CCl)cc1
[4]
  Potency: 0.829 µM (active)
[5]
  Potency: 0.148 µM (active)
[6]
  Potency: 0.148 µM (active)
[7]
  Potency: inactive
[8]
  Potency: inactive
[9]
  Z-AUC: -1.5 (inactive)
[9]; [15]
  Z-AUC: 0.403
[9]; measured here: PEO4 Z-AUC
  Z-AUC: -0.118
[10]; HiBiT
  Potency: 0.496 µM (active)
[10]; Viability
  Potency: 0.787 µM (active)

## C=CC(C)(C)C(=O)[C@@H](C)[C@@H]1CC[C@@](C)(C=C)O1
[1]
  Potency: inactive
[11]
  Potency: inactive
[2]
  Potency: inactive
[12]
  Potency: inactive

## C=C[C@]1(C)CC[C@@H]([C@H](C)C(=O)/C=C/C(C)(C)O)O1
[14]
  Potency: inactive
[12]
  Potency: inactive
[13]
  Potency: inactive

## C=C1C[C@H]2O[C@@H]3[C@@H]4[C@H](CC[C@@](C)(O)[C@@H]42)[C@H](C)COC3(C)[C@@H](OC(=O)CCCCCCC)C[C@H]1O (some centres not stated)
[14]
  Potency: inactive
[2]
  Potency: inactive
[12]
  Potency: 0.0059 µM (active)
[3]
  Potency: inactive
[13]
  Potency: inactive

## C=C1C(=O)O[C@H]2[C@H]1CCC(C)=C1CC[C@@](C)(O)[C@@H]12
[1]
  Potency: 18.8 µM (active)
[11]
  Potency: inactive
[3]
  Potency: inactive

## O=Cc1ccc2n1C[C@]1(OC2)O[C@H](CO)[C@@H](O)[C@@H]1O
[1]
  Potency: inactive
[11]
  Potency: inactive
[2]
  Potency: inactive
[3]
  Potency: inactive

## COc1c(O)cc(O)c2c(=O)cc(-c3ccccc3)oc12
[11]
  Potency: inactive
[2]
  Potency: inactive
[12]
  Potency: inactive
[13]
  Potency: inactive

## C[C@@]12CCC[C@@](C)(C(=O)OP(=O)(O)OC[C@H]3O[C@@H](n4cnc5c(N)ncnc54)[C@H](O)[C@@H]3O)[C@H]1C[C@@H](O)[C@@]13C[C@@H](CC[C@@H]21)[C@](C)(O)C3
[1]
  Potency: inactive
[2]
  Potency: inactive
[12]
  Potency: inactive
[3]
  Potency: inactive

## O=C1CCC(=O)N(O)CCCCCNC(=O)CCC(=O)N(O)CCCCCNC(=O)CCC(=O)N(O)CCCCCN1
[11]
  Potency: inactive
[2]
  Potency: inactive
[12]
  Potency: 4.72 µM (active)
[3]
  Potency: inactive
